High-throughput results (PubChem BioAssay)
Epigenetic reg – Quantitative High-Throughput Screen for Regulators of Epigenetic Control | murine LDR cells, GFP reporter derepression, 30 h | Potency, µM (titrated, usually from 53.9 µM), most hits filed as activators | actives 0.2% (n = 280,000) | AID 1865, 2009; further: nearly all actives have a fitted effect of over 60% in size
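Murine LDR cells bearing a silenced CMV-driven GFP reporter were exposed to compound for 30 h at 37 C. After PBS washes, GFP-positive cells (20-120 um objects) counted by laser-scanning microplate cytometry.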
NPSR antagonist – qHTS Assay for Antagonists of the Neuropeptide S Receptor: cAMP Signal Transduction. Q6W5P4. CHO-NPSR cells, cAMP TR-FRET, antagonist mode. Potency, µM (highest dose often 38.3 µM), most hits filed as inhibitors. actives 1% (n = 220,000); further: nearly all actives have a fitted effect of over 50% in size
Target sequence (Q6W5P4 whole entry, looked up): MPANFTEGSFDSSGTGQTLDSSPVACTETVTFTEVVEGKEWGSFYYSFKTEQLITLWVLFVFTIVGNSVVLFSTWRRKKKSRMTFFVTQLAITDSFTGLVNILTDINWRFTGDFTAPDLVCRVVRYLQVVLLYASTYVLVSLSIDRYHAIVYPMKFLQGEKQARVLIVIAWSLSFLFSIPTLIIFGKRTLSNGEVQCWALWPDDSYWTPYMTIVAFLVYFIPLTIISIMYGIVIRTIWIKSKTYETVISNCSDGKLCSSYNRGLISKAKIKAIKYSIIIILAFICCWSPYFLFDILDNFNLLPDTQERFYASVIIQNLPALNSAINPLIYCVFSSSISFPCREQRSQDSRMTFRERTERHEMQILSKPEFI
HttQ103 aggreg – qHTS Multiplex Assay to Identify Dual Action Probes in a Cell Model of Huntington: Aggregate Formation (GFP); PC12 HttQ103-GFP aggregates, Acumen cytometry, 40 h; Potency, µM (top dose mostly 46.1 µM), usual class: inhibitors; actives 1.1% (n = 220,000); further: nearly all actives have a fitted effect of over 60% in size
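Read-out: GFP aggregate count by laser scanning cytometer (488 nm excitation, 500-530 nm emission, 1–25 µm objects >6 SD above background). Cells: PC12, inducible HTTex1-Q103-GFP, 100 nM tebufenozide; compounds titrated.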
HTT ATP protect – qHTS Multiplex Assay to Identify Dual Action Probes in a Cell Model of Huntington: Cytoprotection (ATP); actives 0.14% (n = 230,000); PC12 HTT-Q103 induced, cytoprotection, ATP luminescence, 40 h; AID 1471, 2008; Potency, µM (titrated, usually from 56.4 µM), actives largely listed as activators; further: nearly all actives have a fitted effect of over 45% in size
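Quantitative HTS on tebufenozide-induced (100 nM) PC12 cells expressing HTTQ103 exon 1–GFP; compounds tested as a concentration series; survival measured via cellular ATP.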
LMNA splice mod – qHTS Assay for Modulators of Lamin A Splicing; HeLa LMNA splicing GFP/RFP minigene ratio, 48 h; Potency, µM (titrated, usually from 46.1 µM), hits mostly inhibitors; actives 0.01% (n = 200,000); active means well fitted inhibition curve with a large enough effect in the signal ratio, with a control signal flat, not every such curve was filed as active; inconclusive means small, poorly fitted or top-dose-only effect, or effect the other way, or a change in a side signal; the % refers to the signal ratio
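S3 HeLa stable clones carrying a lamin A-EGFP splicing minigene plus DsRed2 were seeded at 600 cells/well in Opti-MEM with 2% FBS, pin-dosed and incubated 48 h at 37°C. Acumen cytometry (488 nm) gave the GFP/RFP total-intensity ratio.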
Hits are given with their value; - = inactive; ? = inconclusive; . = no result shown; ! = not active in a repeat; [ ] = dose if it differs, or a comment. Hits are enriched below; roughly 1.5% of the tested compounds scored in any of these assays. Unless noted, the call rests on the fitted dose curve; in most records, active means well fitted curve in the direction sought with a large enough effect; inconclusive means small, poorly fitted or top-dose-only effect, or another doubt; inactive means no such curve, though single readings can be large; an effect the other way counts as inactive or inconclusive.

SMILES	Epigenetic reg	NPSR antagonist	HttQ103 aggreg	HTT ATP protect	LMNA splice mod
COc1ccc(-c2nc3ccc(NS(=O)(=O)c4ccc(C)cc4)cc3o2)cc1	-	.	.	.	?
COc1ccccc1NS(=O)(=O)c1cc(N2Cc3ccccc3C2=N)ccc1N1CCOCC1	-	2.5µM	-	-	?
Cn1c(=O)n(C)c2cc(NS(=O)(=O)c3ccc4c(c3)CCCC4)ccc21	-	-	2.82µM	-[0.074 µM]	?
CCc1ccccc1NC(=O)[C@@H](c1ccccc1)N1Cc2ccccc2C1=O	-	.	.	.	.
c1ccc2c(c1)oc1c(Nc3ccc4c(c3)OCO4)ncnc12	-	-	-	-	-
COc1ccc(C)cc1NC(=O)C1CCN(S(=O)(=O)c2ccc3[nH]c(=O)oc3c2)CC1	-	.	.	.	-
N#C/C(=N\Nc1cccc(Cl)c1)C(=O)c1ccccc1	-	-	3.55µM	-	?
CCOC(=O)c1c(CSC(=N)N)n(-c2ccc(C)cc2)c2cc(Br)c(OC(C)=O)cc12	-	10µM	?	-	?
O=c1cc(CN2CCN(c3ccccc3F)CC2)c2cc3c(cc2o1)CCCC3	-	-	0.631µM	1.12µM	-
COc1ccc(N=Cc2sc3ccccc3c2Cl)cc1	-	-	-	-	-
CCOc1ccc(C2c3c(oc4ccc(C)cc4c3=O)C(=O)N2CCCN(C)C)cc1OC (configuration not stated)	-	.	.	.	-
CCOc1ccc(S(=O)(=O)Nc2nc3ccccc3nc2Nc2ccc(OC)cc2)cc1	-	.	.	.	.
Cc1cc(C)c2nc(SC(C)C#N)cc(C)c2c1 (configuration not stated)	-	-	-	0.631µM	-
NS(=O)(=O)c1ccc(CCNC(=O)c2cc(-c3ccccn3)nc3ccc(Br)cc23)cc1	-	10µM	-	-	.
COc1ccccc1-n1c(=O)oc2ccc(Cl)cc2c1=O	-	-	7.1µM	-[0.074 µM]	?
Oc1ccc([C@@H]2CNCc3sccc32)cc1O	.	.	.	-[1.9 µM]	.
NC(C(=O)O)C(O)c1ccc(O)c(O)c1 (configuration not stated)	.	.	-	-	?
CCC(O)c1cc2c(cc1NC(=O)c1ccccc1F)OCCO2 (configuration not stated)	-	.	.	.	-
O=C(N/N=C/c1ccccc1)c1c(O)c2ccccc2[nH]c1=O	-	?	22µM	-[10 µM]	-
CN1/C(=C\C(=O)c2cncc(Br)c2)C(C)(C)c2ccccc21	-	-	16µM	-[10 µM]	?
Cc1ccc(CNC(=O)C(=O)NCC(c2ccco2)S(=O)(=O)c2ccc(C)cc2)cc1 (configuration not stated)	-	.	.	.	-
COc1ccc(N2C3=C(CC4=C2CC(C)(C)CC4=O)C(=O)CC(C)(C)C3)cc1	-	2µM	-[9.22 µM]	-	?
CCOC(=O)c1ccc(-c2ccc(/C=C(\C#N)C(=O)Nc3ccc(C)cc3OC)o2)cc1	-	.	.	.	.
COc1cc(SC)ccc1C(=O)Nc1ccc(C)cc1	-	-	-[9.22 µM]	-[10 µM]	.
COc1ccccc1NS(=O)(=O)c1cc(NC(=O)C2CC2)ccc1N1CCOCC1	-	-	?	-	?
SMILES	Epigenetic reg	NPSR antagonist	HttQ103 aggreg	HTT ATP protect	LMNA splice mod
CCOC(=O)c1sc2cc([N+](=O)[O-])cc(SCC(C)C)c2c1N	3.16µM	-	-	-	-
O=C(Nc1nnc(C(F)(F)F)s1)C1COc2ccccc2O1 (configuration not stated)	-	-	25.1µM	-	?
S=c1[nH]ncn2c1cc1oc3ccccc3c12	-	10µM	-	.	.
C=CC[n+]1c(-c2ccc(OC)cc2)csc1NNC(=O)Nc1ccccc1	-	-	10µM	-	?
COc1ccc(N2C3=C(CC4=C2CCCC4=O)C(=O)CCC3)cc1	-	-	-	-[10 µM]	-
C=CCn1cccc(/C=C/C(=O)c2ccc(C(C)(C)C)cc2)c1=S	-	-	25.1µM	.	?
CCOc1ccc(-c2nc(Cn3ccn4nc(-c5ccc(OCC)c(Cl)c5)cc4c3=O)c(C)o2)cc1	-	.	.	.	.
